Drawing on PubChem BioAssay (Tox21), this text covers Potency for 8 compounds.

Records with an inconclusive call do not appear. Active and inactive are the calls of the source. Unless noted, the call rests on the fitted dose curve; in most records, active means well fitted curve in the direction sought with a large enough effect in the repeat runs; inconclusive means weak or mixed curves; inactive means no such curve, though single readings can be large; an effect the other way counts as inactive or inconclusive.

Assay [1] in a line: A CellTox Green Cytotoxicity Assay to monitor cytotoxicity in HepG2 cells - 0 hour (AID 1224882). Further: nearly all actives have a fitted effect of over 35% in size. The method, boiled down:
(§1)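 Measurements at 0, 8, 16, 24, 32 and 40 h of treatment captured CellTox Green fluorescence in HepG2 cells that had been co-plated with reagent and preincubated 5 h at 37 C/5% CO2.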

The nature of assay [2]: A CellTox Green Cytotoxicity Assay to monitor cytotoxicity in HepG2 cells - 32 hour (AID 1224883). Further: nearly all actives have a fitted effect of over 50% in size. Further: potency means the concentration at half of the fitted maximal effect. The method, boiled down: as §1
Assay [3] is described as follows: qHTS RealTime-Glo MT Cell Viability Assay in HepG2 cells - 16 hour (AID 1224885). Further: nearly all actives have a fitted effect of over 50% in size. Further: potency means the concentration at half of the fitted maximal effect. The method, boiled down: (§2)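 Luminescence read-out: viable HepG2 cells reduce a prosubstrate to a NanoLuc substrate, giving a signal proportional to live cell number. Reads taken at 0, 8, 16, 24, 32 and 40 h of compound exposure at 37 C.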
For orientation: qHTS replaces the single test concentration by a dilution series.

Assay [4] in a line: qHTS RealTime-Glo MT Cell Viability Assay in HEK293 cells - 24 hour (AID 1224886). Further: nearly all actives have a fitted effect of over 50% in size. Further: potency means the concentration at half of the fitted maximal effect. Summed up: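 Nonlytic real-time viability readout: viable cells convert prosubstrate to NanoLuc substrate, giving luminescence proportional to live cell number. HEK293, 600 cells/well, compound added after 5 h, continuous culture at 37 C.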
Assay [5] can be described thus: qHTS RealTime-Glo MT Cell Viability Assay in HEK293 cells - 8 hour (AID 1224887). Further: nearly all actives have a fitted effect of over 50% in size. Further: potency means the concentration at half of the fitted maximal effect. Summed up:
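HEK293 + NanoLuc + prosubstrate, 600 cells/well; 5 h, 37 C/5% CO2; compound 23 nL in DMSO by pintool; 37 C; luminescence read at 0, 8, 16, 24, 32 and 40 h time points.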

A short description of assay [6]: A CellTox Green Cytotoxicity Assay to monitor cytotoxicity in HEK293 cells - 16 hour (AID 1224888). Further: nearly all actives have a fitted effect of over 35% in size. Further: potency means the concentration at half of the fitted maximal effect. Summed up: (§3)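 Tox21 screen in HEK293: membrane-impermeant cyanine dye fluoresces on binding dead-cell DNA; compound pinned 5 h post-seeding, plates held at 37 C, signal read repeatedly through 40 h.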
Assay [7] in a line: qHTS RealTime-Glo MT Cell Viability Assay in HepG2 cells - 0 hour (AID 1224889). Further: nearly all actives have a fitted effect of over 50% in size. The method, boiled down: as §2
Assay [8] is described as follows: A CellTox Green Cytotoxicity Assay to monitor cytotoxicity in HepG2 cells - 8 hour (AID 1224890). Further: nearly all actives have a fitted effect of over 45% in size. Further: potency means the concentration at half of the fitted maximal effect. Summed up:
as §1

Assay [9] is described as follows: qHTS assay to identify small molecule antagonists of the estrogen receptor alpha (ER-alpha) signaling pathway using the BG1 cell line in the presence of 0.1 nM 17-beta-estradiol - cell viability counter screen (AID 1259241). Further: nearly all actives have a fitted effect of over 40% in size. The method, boiled down:
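Live-cell protease activity (CellTiter-Fluor fluorescence, 30 min) was read in the same wells after VM7Luc4E2 cells had been exposed to compounds with 0.1 nM 17beta-estradiol for 22 hr at 37C.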

A short description of assay [10]: qHTS assay to identify small molecule antagonists of the androgen receptor (AR) signaling pathway using the MDA cell line in the presence of 0.5 nM R1881 - cell viability counter screen (AID 1259242). Further: nearly all actives have a fitted effect of over 45% in size. Further: potency means the concentration at half of the fitted maximal effect. The method, boiled down: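 Concentration-response screen of compounds for toxicity in MDA-kb2 reporter cells: 16 hr at 37C with 0.5 nM R1881, endpoint live-cell protease fluorescence measured in the reporter wells.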

For assay [11], the target named is Androgen receptor (Homo sapiens) (UniProt P10275). Briefly: qHTS assay to identify small molecule antagonists of the androgen receptor (AR) signaling pathway using the MDA cell line in the presence of 0.5 nM R1881 (AID 1259243). Further: nearly all actives have a fitted effect of over 50% in size. Further: potency means the concentration at half of the fitted maximal effect. The method, boiled down:
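With R1881 held at 0.5 nM (final), compound effects on MMTV-luciferase expression in MDA-kb2 cells were scored by luminescence after a 16 hr, 37C incubation.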

The nature of assay [12]: qHTS assay to identify small molecule HDAC inhibitors (AID 1259364). Further: potency means the concentration at half of the fitted maximal effect.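 Further: wild-type HCT-116 cells with endogenous class I/II HDAC activity; nearly all actives have a fitted effect of over 45% in size.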 Summed up: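 Screening used wild-type human colon HCT-116 cells incubated overnight, dosed with compounds for 2 hours, and assayed with a homogeneous luminogenic HDAC I/II reagent for 30 minutes at room temperature.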
A short description of assay [13]: qHTS assay to identify small molecule HDAC inhibitors - cell viability counter screen (AID 1259365). Summed up: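 HCT-116 (wild type), 1,500 cells/well, overnight 37C/5% CO2; compound in DMSO 2hr; CellTiter-Glo 30min RT; luminescence read.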
Assay [14] is described as follows: qHTS assay to identify small molecule agonists of the sonic hedgehog signaling (Shh) pathway (AID 1259368; calls by dose curve;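 further: NIH/3T3-derived 3T3Gli1-Luc cells carrying a stable Gli1-driven firefly luciferase reporter; series mostly up to about 92 µM; nearly all actives have a fitted effect of over 15% in size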). Summed up: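 Hedgehog pathway agonism scored by increased firefly luciferase luminescence in 3T3Gli1-Luc cells treated 24 hr at 37 C; detection used a 30 min room-temperature reagent incubation.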
Assay [15] in a line: qHTS assay to identify small molecule antagonists of the sonic hedgehog signaling (Shh) pathway (AID 1259369; calls by dose curve; further: nearly all actives have a fitted effect of over 45% in size; further: potency means the concentration at half of the fitted maximal effect). The method, boiled down: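 NIH/3T3 stable Gli1-Luc clone, 2,000 cells/well, 4hr settle; cpd + conditioned medium 24hr; Luc reagent 30min RT; luminescence.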
The target of assay [16] is Estrogen receptor (Homo sapiens) (UniProt P03372). Description: qHTS assay to identify small molecule antagonists of the estrogen receptor alpha (ER-alpha) signaling pathway using the BG1 cell line in the presence of 0.1 nM 17-beta-estradiol (AID 1259244). Further: nearly all actives have a fitted effect of over 50% in size. Summed up: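 Compounds were tested against 0.1 nM (final) 17beta-estradiol in VM7Luc4E2 cells, which express full-length ER-alpha and an ERE-luciferase reporter; luminescence was recorded following 22 h exposure.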
Chain of Estrogen receptor (Homo sapiens) (P03372 whole entry, looked up): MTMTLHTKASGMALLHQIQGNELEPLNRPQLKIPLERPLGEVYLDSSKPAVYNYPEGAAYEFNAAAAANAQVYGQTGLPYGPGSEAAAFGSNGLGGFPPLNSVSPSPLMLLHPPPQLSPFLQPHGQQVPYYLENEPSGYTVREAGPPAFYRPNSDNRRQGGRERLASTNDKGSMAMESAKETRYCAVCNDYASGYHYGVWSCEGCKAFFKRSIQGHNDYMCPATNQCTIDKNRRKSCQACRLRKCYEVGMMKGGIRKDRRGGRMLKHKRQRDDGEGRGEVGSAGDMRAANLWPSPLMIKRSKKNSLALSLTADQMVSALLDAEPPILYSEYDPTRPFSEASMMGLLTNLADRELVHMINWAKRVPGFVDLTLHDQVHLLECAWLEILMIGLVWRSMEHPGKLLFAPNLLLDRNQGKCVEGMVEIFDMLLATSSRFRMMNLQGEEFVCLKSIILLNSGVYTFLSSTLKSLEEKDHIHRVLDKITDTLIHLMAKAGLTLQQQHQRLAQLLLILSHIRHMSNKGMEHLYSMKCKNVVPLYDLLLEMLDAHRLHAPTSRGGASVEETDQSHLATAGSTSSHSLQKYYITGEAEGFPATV

Assay [17] can be described thus: qHTS assay to identify small molecule antagonists of the sonic hedgehog signaling (Shh) pathway - cell viability counter screen (AID 1259367). Further: nearly all actives have a fitted effect of over 55% in size. Further: potency means the concentration at half of the fitted maximal effect. Summed up:
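Cytotoxicity was assessed in parallel with Shh reporter activity by measuring live-cell protease fluorescence (CellTiter-Fluor) in NIH/3T3 cells stably carrying Gli1-Luc, treated with compound under conditioned medium stimulation for 23 hr plus 1 hr reagent incubation.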

Assay [18] can be described thus: A CellTox Green Cytotoxicity Assay to monitor cytotoxicity in HEK293 cells - 8 hour (AID 1224884). Further: nearly all actives have a fitted effect of over 35% in size. Further: potency means the concentration at half of the fitted maximal effect. The method, boiled down:
as §3

Assay [19] is described as follows: qHTS assay to identify small molecule agonists of the sonic hedgehog signaling (Shh) pathway - cell viability counter screen (AID 1259366). Further: nearly all actives have a fitted effect of over 50% in size. Further: potency means the concentration at half of the fitted maximal effect. Summed up: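 CellTiter-Fluor fluorescence read-out, 1 hr at 37C, added after 23hr compound exposure. Cells: 3T3 Gli1-Luc, an NIH/3T3 clone with stably integrated Gli1-Luc reporter, plated 4hr before compound.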

Chain of Androgen receptor (Homo sapiens) (P10275 whole entry, looked up): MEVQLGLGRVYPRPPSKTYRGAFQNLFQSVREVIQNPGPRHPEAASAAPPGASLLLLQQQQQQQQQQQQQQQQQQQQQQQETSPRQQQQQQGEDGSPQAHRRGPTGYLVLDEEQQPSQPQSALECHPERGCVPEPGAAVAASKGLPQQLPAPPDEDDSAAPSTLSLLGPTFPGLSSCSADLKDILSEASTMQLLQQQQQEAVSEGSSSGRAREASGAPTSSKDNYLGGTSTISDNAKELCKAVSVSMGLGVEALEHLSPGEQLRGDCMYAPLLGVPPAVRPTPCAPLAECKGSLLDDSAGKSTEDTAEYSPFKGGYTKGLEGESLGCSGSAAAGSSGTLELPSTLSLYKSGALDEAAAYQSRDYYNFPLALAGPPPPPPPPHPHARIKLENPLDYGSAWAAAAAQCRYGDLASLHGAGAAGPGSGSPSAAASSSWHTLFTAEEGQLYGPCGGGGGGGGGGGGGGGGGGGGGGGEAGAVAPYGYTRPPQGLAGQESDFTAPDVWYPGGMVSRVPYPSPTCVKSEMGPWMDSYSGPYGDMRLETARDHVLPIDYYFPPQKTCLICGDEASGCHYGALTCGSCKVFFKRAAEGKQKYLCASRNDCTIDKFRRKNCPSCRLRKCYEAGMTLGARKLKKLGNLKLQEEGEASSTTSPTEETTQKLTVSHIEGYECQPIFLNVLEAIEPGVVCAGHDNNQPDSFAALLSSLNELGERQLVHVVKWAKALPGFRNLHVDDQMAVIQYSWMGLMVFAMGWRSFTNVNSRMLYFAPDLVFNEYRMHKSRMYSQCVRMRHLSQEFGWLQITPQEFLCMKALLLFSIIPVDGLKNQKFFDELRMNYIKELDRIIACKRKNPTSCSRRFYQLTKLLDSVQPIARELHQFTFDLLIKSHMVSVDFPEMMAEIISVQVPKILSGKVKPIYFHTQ

As to `CC(NCCC(c1ccccc1)c1ccccc1)c1ccccc1` (stereo not given), the Potency result in assay [1], in assay [7], in assay [9], in [12], in assay [13] and in assay [14] was “inactive” throughout. In addition, the Potency in assay [2] is 15.1 µM (active); in [3] it was 21.3 µM (active); in assay [4], 19 µM (active); in assay [5], 21.3 µM (active); in assay [6] it was 21.3 µM (active); in assay [8], 23.9 µM (active). Also, the Potency was 21.1 µM (active) in [10], 21.1 µM (active) in [11] and 26.6 µM (active) in [15].
Turning to `CO[Si](CCCNCCNCCN)(OC)OC`, the Potency result in assay [1], in assay [2], in assay [3], in assay [4], in assay [5] and in assay [6] was “inactive” throughout. Also, the Potency result in assay [7], in [8], in assay [9], in [10], in [11] and in assay [16] was “inactive” throughout. Further, the Potency result in assay [12], in assay [17], in [14] and in assay [15] was “inactive” each time.
With `CCN(CC)CCOC(=O)C1(C2CCCCC2)CCCCC1`, the Potency result in [1], in assay [18], in assay [3], in [9], in assay [10] and in assay [16] was “inactive” each time. The Potency entry in [12], in [13], in assay [17] and in [14] was “inactive” in each case. Moreover, the Potency in [2] is 23.9 µM (active).
`CN(C)c1ccc(N=Nc2ccccc2C(=O)O)cc1`: the Potency result in [1], in assay [2], in assay [18], in assay [4], in assay [5] and in [6] was “inactive” throughout. The Potency result in assay [7], in assay [8], in assay [9], in [16] and in assay [14] was “inactive” each time. The Potency is 8.63 µM (active) in assay [12], 21.7 µM (active) in [19], 24.3 µM (active) in assay [17] and 2.17 µM (active) in assay [15].
With `Nc1ncnc2c1ncn2[C@@H]1O[C@H](COP(=O)(O)O)[C@@H](O)[C@H]1O`, the Potency entry in assay [1], in assay [2], in [18], in [4], in assay [5] and in [6] was “inactive” each time. In addition, the Potency result in assay [9], in assay [10], in [12], in [19], in assay [17] and in assay [14] was “inactive” each time. In assay [15], the Potency result was “inactive”.
As to `CCc1ccc(O)c(C(C)(C)C)c1`, the Potency result in [1], in [18], in [4], in assay [5], in assay [6] and in [7] was “inactive” in each case. Also, the Potency entry in [9], in assay [10], in [16], in assay [12], in [13] and in assay [17] was “inactive” in each case. Further, the Potency entry in [14] and in assay [15] was “inactive” throughout. Moreover, the Potency in assay [2] was 38.9 µM (active).
With `Clc1cccnc1`, the Potency result in assay [1], in assay [2], in [3], in assay [4], in assay [5] and in [6] was “inactive” each time. Moreover, the Potency result in assay [7], in [8], in [9], in assay [10], in assay [11] and in assay [16] was “inactive” throughout. In addition, the Potency result in assay [12], in assay [13], in assay [19], in assay [17], in [14] and in [15] was “inactive” each time.
With `CN1CCN(C2Cc3ccccc3Sc3ccc(Cl)cc32)CC1` (stereo not given), the Potency result in assay [1], in assay [5], in [7], in [9], in [16] and in [12] was “inactive” in each case. Also, the Potency result in [14] was “inactive”. Also, the Potency in assay [2] was 23.9 µM (active); in assay [18], 19 µM (active); in assay [6], 21.3 µM (active); in [11] it was 29.8 µM (active); in assay [15], 6.68 µM (active).
